# This is one part of a sample in which hits are shown more often than they occur.
# RMI FANCM FP: blocks RMI1/RMI2 complex binding to FANCM MM2 peptide; Fluorescence polarization, RMI core complex with F-MM2 peptide; hits give low values; FP signal (polarization) at 33 µM; 70,000 tested, 0.58% active; AID 1159607; in the data active means FP signal below about 40
# * hit, by the source's call; ! = a repeat was not active.
SMILES,RMI FANCM FP
O=[N+]([O-])c1ccc(-c2ccc(/C=N\NC(=S)NCC3CCCO3)o2)cc1 (stereo not drawn),72
CN1c2ccccc2C(=O)/C(=N/Nc2ccccc2Cl)S1(=O)=O,-6*
Cc1ccc2nc(C)c(NC(=O)Cc3ccccc3)c(=O)n2c1,73
CCOC(=O)c1ccc(N=Cc2ccccn2)cc1,51
Cc1ccc(-c2csc(NC(=O)c3nc4ccccc4s3)n2)cc1,130
O=C(Cc1csc(SCc2ccc(Cl)cc2)n1)Nc1ccccc1,73
COc1ccc2nc(-c3ccc(OC)c(NC(=O)c4ccccc4C)c3)cn2n1,73
CCC(=O)c1ccc(OCC(O)CNC2CCCCCC2)cc1 (stereo not drawn),63
Cc1ccc(C2CC(c3cccs3)=NN2C(=O)CSc2nc(=O)n3ccc(C)cc3n2)cc1 (stereo not drawn),88
C#CCn1c(=NC(=O)c2ccc(C)c(C)c2)sc2cc(OC)ccc21,68
O=C(Nc1nc(-c2cc(Cl)sc2Cl)cs1)c1ccc([N+](=O)[O-])s1,28*
CCCCCOc1ccc(C(=O)NN)cc1,55
NN=C(N)c1ccc(C(F)(F)F)cn1,56
CC1CCCCN1C(=O)C12CCC(C)(/C(=N\O)C1)C2(C)C (stereo not drawn),25*
Cc1sc(N=Cc2ccco2)c(C#N)c1C,-16*
CCc1cc(Cl)c(OC)c(C(=O)NC[C@@H]2CCCN2CC)c1O,45
Cc1nc2sc3c(c2c(=O)o1)CCCC3,53
C=Cc1ccc(CSc2nccn3nc(-c4ccc(F)cc4)cc23)cc1,34*
CCOC(=O)c1c(NC(=O)c2cc(S(=O)(=O)C(C)C)c(SC)s2)sc(C)c1C,37*
CCN(c1ccccc1)S(=O)(=O)c1ccc(C(=O)N(CCCN(C)C)c2nc3cc4c(cc3s2)OCO4)cc1,135
C=CCc1cccc(/C=N\Nc2nc(-c3ccc4ccccc4c3)cs2)c1O,14*
O=C(Nc1ccc(-c2nc3cccnc3s2)cc1)c1ccco1,155
CC(C)CNS(=O)(=O)c1cccc2cnccc12,71
O=[N+]([O-])c1cnc(Sc2nnc(-c3ccc(Cl)cc3)o2)s1,55
Cc1nc2ccc(NC(=O)Nc3ccc4c(c3)OCO4)cc2c(=O)n1-c1ccc(Cl)cc1,28*
SMILES,RMI FANCM FP
COc1ccc(CNC(=O)N2CCC(c3nnc(-c4ccc(F)cc4)o3)CC2)cc1OC,60
CC(=O)N1CCN(S(=O)(=O)c2cccc(C(=O)NCc3ccco3)c2)CC1,60
CC(=O)C1C(=O)c2cccc([N+](=O)[O-])c2C1=O (stereo not drawn),53
CC(Oc1ccc(Cl)cc1Cl)C(=O)NCCn1nc(-c2cccnc2)ccc1=O (stereo not drawn),68
COc1cn(C)c(C(=O)Nc2ccc(C)c(F)c2)cc1=O,63
CN1CCN2c3ncccc3Cc3ccccc3C2C1 (stereo not drawn),57
N#Cc1c(-c2ccc3c(c2)OCO3)nc(N2CCCCC2)[nH]c1=O,23*
O=C(CN1CCN(Cc2nc(-c3ccco3)cs2)CC1)N1CCCC1,40*
O=C(NCc1ccc(-c2cccs2)s1)c1ccc(N2CCOCC2)nc1,53
COc1cc2cc(C(=O)O)cc(-c3ccc(C)cc3)c2cc1OC,60
CCc1ccc(-c2ccc(=O)n(Cc3nc(-c4cc(OC)cc(OC)c4)no3)n2)cc1,104
N#C/C(=C\c1ccc([N+](=O)[O-])cc1)c1nc2ccccc2[nH]1,57
COc1ccc(CCC(=O)Nc2cc(-c3ccco3)nn2-c2nc(C)c(C)c(=O)[nH]2)cc1,41
O=C(Cc1csc(SCC(=O)c2ccccc2)n1)Nc1nccs1,64
C=CCN1C(=O)C(C)(C)COc2ccc(NS(=O)(=O)C3CCCCC3)cc21,66
CCN1CCc2c(sc(NC(=O)c3ccnn3C)c2C(N)=O)C1,68
CC(=O)ON1C(=O)c2cccc3cccc(c23)C1=O,52
Cn1c(=O)cc2c3c(c(Br)ccc31)C(=O)c1ccccc1-2,60
N#CCn1cnc2c(-c3ccccc3)csc2c1=O,62
C/C=C\C(=O)NCc1ccc2[nH]c3c(c2c1)CCCC3,14*
Cc1cc(C)n(-c2nc(-c3ccccc3)cc(=O)n2CC(=O)N2CCc3ccccc32)n1,56
O=C(NCCS(=O)(=O)NC1CCCCC1)c1ccccc1,53
CC(=O)Nc1nnc(-c2ccc3c(c2)OCO3)o1,64
O=C(O)C=Cc1ccc(O)c(O)c1,60
COc1cc(C(=O)/C(=C/c2cccc([N+](=O)[O-])c2)c2nc3ccccc3o2)cc(OC)c1OC,53
C(=NCCc1ccccc1)c1ccccc1,49
Fc1ccc2nc(Nc3nnc(-c4cccs4)o3)sc2c1,84
COc1cccc(OC)c1C(=O)N[C@@H]1C(=O)N2[C@@H]1SC(C)(C)[C@@H]2C(=O)O,67

# Compound activity: PubChem BioAssay, Small Molecule Screening Facility, UW Madison
